# In the supplement of paper PMC8728848:
# Only a selection was taken, and the strongest signals are over-represented in it overall.
# What was measured:
# Experiment in all cases: glycan array binding signal (z-score within array); higher = stronger binding
# Details in all cases: glycan notation: IUPAC condensed, linker removed
# [1] = molecular target: Fuc(a1-2)Gal(b1-3)GalNAc(b1-3)Gal(a1-4)Gal(b1-4)Glc
# How it was run: (§1)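 Columns mapping to the same glycan were averaged after glycan names were converted to IUPAC-condensed notation. The data come from 3228 arrays in the Consortium for Functional Glycomics database, limited to those with an available protein sequence. Binding is reported as a within-array Z-score averaged across arrays of one protein sequence and across linkers.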
# [2] = molecular target: Fuc(a1-2)Gal(b1-3)[Fuc(a1-4)]GlcNAc(b1-3)[Gal(b1-4)GlcNAc(b1-6)]Gal(b1-4)Glc
# How it was run: as §1
# [3] = molecular target: Fuc(a1-2)Gal(b1-4)[Fuc(a1-3)]GlcNAc(b1-3)GalNAc
# How it was run: as §1
# [4] = molecular target: Fuc(a1-2)[GalNAc(a1-3)]Gal(b1-4)GlcNAc(b1-2)Man(a1-3)[Fuc(a1-2)[GalNAc(a1-3)]Gal(b1-4)GlcNAc(b1-2)Man(a1-6)]Man(b1-4)GlcNAc(b1-4)GlcNAc
# How it was run: as §1
# [5] = molecular target: Fuc(a1-2)[GalNAc(b1-3)]Gal
# How it was run: as §1
# [6] = molecular target: Fuc(a1-3)[Gal(b1-4)]GlcNAc(b1-2)Man(a1-3)[Fuc(a1-3)[Gal(b1-4)]GlcNAc(b1-2)Man(a1-6)]Man(b1-4)GlcNAc(b1-4)GlcNAc
# How it was run: as §1
# [7] = molecular target: Fuc(a1-3)[Gal(b1-4)]GlcNAc(b1-3)GalNAc
# How it was run: as §1
# [8] = molecular target: Gal(a1-3)Gal(b1-3)GlcNAc(b1-2)Man(a1-3)[Gal(a1-3)Gal(b1-3)GlcNAc(b1-2)Man(a1-6)]Man(b1-4)GlcNAc(b1-4)GlcNAc
# How it was run: as §1
# [9] = molecular target: Gal(a1-3)Gal(b1-3)[Fuc(a1-4)]GlcNAc(b1-2)Man(a1-3)[Gal(a1-3)Gal(b1-3)[Fuc(a1-4)]GlcNAc(b1-2)Man(a1-6)]Man(b1-4)GlcNAc(b1-4)GlcNAc
# How it was run: as §1
# Gal(a1-4)Gal(b1-4)GlcNAc = molecular target: Gal(a1-4)Gal(b1-4)GlcNAc
# How it was run: as §1
# [10] = molecular target: Gal(a1-4)Gal(b1-4)GlcNAc(b1-2)Man(a1-3)[Gal(a1-4)Gal(b1-4)GlcNAc(b1-2)Man(a1-6)]Man(b1-4)GlcNAc(b1-4)GlcNAc
# How it was run: as §1
# [11] = molecular target: Gal(a1-4)Gal(b1-4)GlcNAc(b1-3)Gal(b1-4)Glc
# How it was run: as §1
# Gal(b1-3)Gal(b1-4)GlcNAc = molecular target: Gal(b1-3)Gal(b1-4)GlcNAc
# How it was run: as §1
# [12] = molecular target: Gal(b1-3)GlcNAc(b1-3)Gal(b1-3)GlcNAc
# How it was run: as §1
# [13] = molecular target: Gal(b1-3)GlcNAc(b1-3)Gal(b1-4)GlcNAc
# How it was run: as §1
# [14] = molecular target: Gal(b1-3)[Neu5Ac(a2-6)]GalNAc
# How it was run: as §1
# [15] = molecular target: Gal(b1-4)GlcNAc(b1-2)Man(a1-3)[Man(a1-6)]Man(b1-4)GlcNAc(b1-4)GlcNAc
# How it was run: as §1
# [16] = molecular target: Gal(b1-4)GlcNAc(b1-3)[Gal(b1-4)GlcNAc(b1-6)]GalNAc
# How it was run: as §1
# Gal3S(b1-4)Glc = molecular target: Gal3S(b1-4)Glc
# How it was run: as §1
# [17] = molecular target: GalNAc(b1-3)Gal(a1-4)Gal(b1-4)GlcNAc(b1-3)Gal(b1-4)Glc
# How it was run: as §1
# [18] = molecular target: GalNAc(b1-3)Gal(a1-6)Gal(b1-4)Glc
# How it was run: as §1
# GlcA(b1-3)GlcNAc = molecular target: GlcA(b1-3)GlcNAc
# How it was run: as §1
# [19] = molecular target: GlcNAc(a1-4)Gal(b1-4)GlcNAc
# How it was run: as §1
# [20] = molecular target: GlcNAc(a1-4)Gal(b1-4)GlcNAc(b1-3)Gal(b1-4)[Fuc(a1-3)]GlcNAc(b1-3)Gal(b1-4)[Fuc(a1-3)]GlcNAc
# How it was run: as §1
# [21] = molecular target: GlcNAc(b1-2)Man(a1-3)[GlcNAc(b1-2)Man(a1-6)]Man(b1-4)GlcNAc(b1-4)GlcNAc
# How it was run: as §1
# [22] = molecular target: GlcNAc(b1-2)[GlcNAc(b1-4)]Man(a1-3)[GlcNAc(b1-4)][GlcNAc(b1-2)Man(a1-6)]Man(b1-4)GlcNAc(b1-4)GlcNAc
# How it was run: as §1
# [23] = molecular target: GlcNAc(b1-3)Gal(b1-3)GalNAc
# How it was run: as §1
# GlcNAc(b1-3)Gal(b1-4)Glc = molecular target: GlcNAc(b1-3)Gal(b1-4)Glc
# How it was run: as §1
# GlcNAc(b1-3)GalNAc = molecular target: GlcNAc(b1-3)GalNAc
# How it was run: as §1
# [24] = molecular target: GlcNAc(b1-4)GlcNAc(b1-4)GlcNAc(b1-4)GlcNAc(b1-4)GlcNAc(b1-4)GlcNAc
# How it was run: as §1
# [25] = molecular target: GlcNAc(b1-4)[GlcNAc(b1-6)]GalNAc
# How it was run: as §1
# [26] = molecular target: Neu5Ac(a2-3)Gal(b1-3)GalNAc(b1-3)Gal(a1-4)Gal(b1-4)Glc
# How it was run: as §1
# [27] = molecular target: Neu5Ac(a2-3)Gal(b1-3)GalNAc(b1-4)[Neu5Ac(a2-3)]Gal(b1-4)Glc
# How it was run: as §1
# [28] = molecular target: Neu5Ac(a2-3)Gal(b1-3)GlcNAc(b1-3)Gal(b1-3)GlcNAc
# How it was run: as §1
# [29] = molecular target: Neu5Ac(a2-3)Gal(b1-3)[Fuc(a1-4)]GlcNAc(b1-3)Gal(b1-3)[Fuc(a1-4)]GlcNAc
# How it was run: as §1
# [30] = molecular target: Neu5Ac(a2-3)Gal(b1-4)[Fuc(a1-3)]GlcNAc(b1-3)Gal(b1-4)GlcNAc
# How it was run: as §1
# [31] = molecular target: Neu5Ac(a2-6)Gal(b1-3)GlcNAc(b1-3)[Gal(b1-4)GlcNAc(b1-6)]Gal(b1-4)Glc
# How it was run: as §1
# [32] = molecular target: Neu5Ac(a2-6)Gal(b1-4)GlcNAc(b1-2)Man(a1-3)[GlcNAc(b1-2)Man(a1-6)]Man(b1-4)GlcNAc(b1-4)GlcNAc
# How it was run: as §1
# [33] = molecular target: Neu5Ac(a2-6)Gal(b1-4)GlcNAc(b1-3)GalNAc
# How it was run: as §1
# [34] = molecular target: Neu5Ac9Ac(a2-6)Gal(b1-4)GlcNAc
# How it was run: as §1
# Neu5Gc(a2-3)Gal(b1-4)Glc = molecular target: Neu5Gc(a2-3)Gal(b1-4)Glc
# How it was run: as §1
# [35] = molecular target: Neu5Gc(a2-3)Gal(b1-4)GlcNAc
# How it was run: as §1
# [36] = molecular target: Neu5Gc(a2-6)Gal(b1-4)GlcNAc
# How it was run: as §1
# Neu5Gc(a2-6)GalNAc = molecular target: Neu5Gc(a2-6)GalNAc
# How it was run: as §1
binder,measurement,setting,value
"CwpV (Clostridium difficile), B6EFG6 (protein) MKIPKKIAAMLTVTMIAGSSTAGIASAQTVATNLTGQERYETAVKISQDGWKNADEVVIVNDSSIADALSATPFAKAKNAPILLTSKDKLNDKTKAEIQRLKAKKVYLIGGTSVLSTNIEKEIKDLKISFERISGAERYQTSLELAKKLDAISDVKKIAVVNGEKGLADAVSVGAPAAQNNMPVILADSKNGTAVADKFIKDAGITQSYVVGGESSISEAVKNKLPNSTRLGGTDRNDTNAKVIKEFYKKTDLKNAYVTKDGMNKQDQLIDALAVGVLGAKNQSPVVLVGKNLSASQKSLVNSKSFDKITKVGGNGNETAFNEMKSLQEVKTVEAKTISELKSAIDKATANDVINFKPTSEVKEAFTIQTDKAVTVNLNGTYTKTVTINMPNGDVNNYAKVDDVVIDDVKDGTFVNYGKITNLKVNDKNGAKIENNSKGEIGSLTVASGASQVKVTNGGKITTVTNNSKGTTIDNKGTISSVKGDNSPTISGNSPSSNSSGGSSSSGGSSGGSSGGSSSSKVGQIKFSATDKQIKMASGDKTVDPSDNTYILKLTNGTVKDGDVKANVKVAGLPSGLDYTAVGNRSANTITITVSGTTSQSIQNDLNNVSVLVKAGAVSGTGATDSIANTTFEIKKYVAAPAVGQLTFDATDKQIKMASGDKTVDPSDDTYVLTLTKGTAKDGDIKANVEVTGLPSGLDYTAEGDSSANTITIPVSGTASPAVQTDLDNVSVLVKAGAVSETTATDSAANATFEVKKYVAPAVGQLTFDATDKQIKMASGDKTVDPSDDTYVLTLTKGTAKDGDIKANVEVTGLPSGLDYTAEGDSSANTITITVSGTASQAVQTDLDNVSVLVKAGAVSETTATDSAANATFEVKKYVAPAIGQLTFDATDKQIKMASGDKTVDPSDDTYVLTLTKGTAKDGDIKANVEVTGLPSGLDYTAEGDSSANTITITVSGTASQAVQTDLDNVSVLVKAGAVSETTATDSAANATFEVKKHASDPISTIGKISSGLSSLFNILK",glycan array binding signal (z-score),[1],2.48
same,glycan array binding signal (z-score),[2],0.041
same,glycan array binding signal (z-score),[3],0.596
same,glycan array binding signal (z-score),[4],-0.032
same,glycan array binding signal (z-score),[5],-0.249
same,glycan array binding signal (z-score),[6],-0.175
same,glycan array binding signal (z-score),[7],0.07
same,glycan array binding signal (z-score),[8],0.365
same,glycan array binding signal (z-score),[9],0.538
same,glycan array binding signal (z-score),Gal(a1-4)Gal(b1-4)GlcNAc,2.24
same,glycan array binding signal (z-score),[10],9.72
same,glycan array binding signal (z-score),[11],2.79
same,glycan array binding signal (z-score),Gal(b1-3)Gal(b1-4)GlcNAc,-0.025
same,glycan array binding signal (z-score),[12],-0.249
same,glycan array binding signal (z-score),[13],0.622
same,glycan array binding signal (z-score),[14],-0.248
same,glycan array binding signal (z-score),[15],-0.26
same,glycan array binding signal (z-score),[16],-0.34
same,glycan array binding signal (z-score),Gal3S(b1-4)Glc,-0.29
same,glycan array binding signal (z-score),[17],6.4
same,glycan array binding signal (z-score),[18],2.68
same,glycan array binding signal (z-score),GlcA(b1-3)GlcNAc,8.78
same,glycan array binding signal (z-score),[19],-0.192
same,glycan array binding signal (z-score),[20],0.469
same,glycan array binding signal (z-score),[21],-0.124
same,glycan array binding signal (z-score),[22],-0.317
same,glycan array binding signal (z-score),[23],-0.217
same,glycan array binding signal (z-score),GlcNAc(b1-3)Gal(b1-4)Glc,-0.297
same,glycan array binding signal (z-score),GlcNAc(b1-3)GalNAc,-0.322
same,glycan array binding signal (z-score),[24],1.05
same,glycan array binding signal (z-score),[25],-0.284
same,glycan array binding signal (z-score),[26],11.2
same,glycan array binding signal (z-score),[27],-0.101
same,glycan array binding signal (z-score),[28],-0.328
same,glycan array binding signal (z-score),[29],0.484
same,glycan array binding signal (z-score),[30],0.368
same,glycan array binding signal (z-score),[31],-0.21
same,glycan array binding signal (z-score),[32],-0.249
same,glycan array binding signal (z-score),[33],0.056
same,glycan array binding signal (z-score),[34],-0.322
same,glycan array binding signal (z-score),Neu5Gc(a2-3)Gal(b1-4)Glc,-0.229
same,glycan array binding signal (z-score),[35],-0.046
same,glycan array binding signal (z-score),[36],-0.292
same,glycan array binding signal (z-score),Neu5Gc(a2-6)GalNAc,-0.29
